Structures are written as SMILES. The campaign covered roughly 360,000 compounds. About 11,000 (3.1%) were called active. Another 4% or so got no clear call; they are omitted. Calls come from the whole dose curve; as a rule, active = well fitted inhibition curve with a large enough effect; inconclusive = small, poorly fitted or top-dose-only effect; inactive = no such curve, though single readings can be large or run the other way. The list comes from a sample in which actives are over-represented; it also holds similar structures and randomly drawn compounds. Entries that show only a call come without a potency.

For 64 compounds, Potency results are on record in PubChem BioAssay AID485364 (National Center for Advancing Translational Sciences (NCATS), 2010).
Potency is the fitted concentration of half-maximal effect.

In this assay the target is Schistosoma mansoni thioredoxin glutathione reductase (TGR) (UniProt Q962Y6). In words: qHTS Assay for the Inhibitors of Schistosoma Mansoni Peroxiredoxins. Note: nearly all actives have a fitted effect of over 60% in size. Conditions: purified TGR, DTNB reduction, TNB absorbance 405 nm; series mostly up to 114 µM. An excerpt: Schistosomiasis is a major neglected tropical disease that currently affects over 200 million. It is caused by different species of flatworms, such as Schistosoma mansoni. Over the last century, drugs to treat the disease have evolved from potassium antimonyl tartrate, artemisinin, oxamniquine, to praziquantel, with praziquantel remaining the universally-used single drug of choice over the past three decades. However, transmission rates have changed little with praziquantel, and there is evidence for the development of drug resistant parasites. Because there is currently no suitable alternative therapy available, there is an urgent need to identify new targets and drugs for schistosomiasis treatment. Thioredoxin glutathione reductase (TGR), one uniquely positioned S. mansoni enzyme, has been identified as a major component of the worms' distinct and compressed antioxidant "firewall". TGR is a multifunctional enzyme that catalyzes the interconversion between reduced and oxidized forms of both glutathione (GSH) and thioredoxins, thus making it an attractive new antiparasitic target. Recently, a quantitative high-throughput screen of the NIH Molecular Libraries Small Molecule Repository (MLSMR, ~71K at the time of the screen in 2007) was performed using an assay that targeted both TGR and peroxiredoxin2 (Prx2, an H2O2-reducing enzymatic component of the S. mansoni redox "firewall") by following the decrease of NADPH fluorescence. […] Additional mechanistic link between exogenous NO donation and parasitic injury for the oxadiazole-2-oxide class of compounds was also expanded and better defined. Although the screen addressed both TGR and Prx2, the assay required post-screen target deconvolution for further characterization of the actives. In addition, the fluorescence assay was also subject to fluorescence interference from compound library members. We have developed a 1536-well-based kinetic HTS assay to address TGR alone. The assay followed the reduction of 5, 5'-dithiobis (2-nitrobenzoic acid) (DTNB) (Ellman's reagent) by NADPH and measured the increase in absorbance at 412 nm of the reaction product, TNB. […] This assay format can be used to screen the current MLSMR collection (with >300K compounds available) to find novel TGR inhibitors. Furoxan is a good choice to serve as a positive control in the primary HTS assay.
Three microliters of reagents (100 uM NADPH and 20 nM TGR or 100 uM NADPH as no-enzyme control) were dispensed into 1,536-well black clear-bottomed plates. Compounds (23 nL) were transferred via Kalypsys pin tool equipped with 1536-pin array (10 nL slotted pins, V&P Scientific, San Diego, CA). The plates were then be incubated for 15 min at room temperature, and 1 uL aliquot of 500 uM NADPH were added, immediately followed by a 1 uL aliquot of 15 mM DTNB to start the reaction. The plate was transferred to a ViewLux high-throughput CCD imager (Perkin-Elmer, Wellesley, MA) where kinetic measurements of the TNB absorbance were acquired using a 405 excitation filter. Throughout the screen, reagent bottles and all liquid lines were made light-tight to minimize reagent degradation. All screening operations were performed on a fully integrated robotic system (Kalypsys, San Diego, CA) containing one RX-130 and two RX-90 anthropomorphic robotic arms (Staubli, Duncan, SC). Library plates were screened starting from the lowest and proceeding to the highest concentration, and a "double-dipping" step of the highest concentration was required to access higher concentrations of compounds. Vehicle-only plates, with DMSO being pin-transferred to the entire column 5-48 compound area, were inserted uniformly at the beginning and the end of each library in order to monitor for and record any shifts in the background, which can be affected by reagent dispensers or loss in enzyme activity overtime. […]
(In general: Quantitative high-throughput screening tests each substance at several concentrations.)
Take `COc1cc2nc(SCC(=O)Nc3ccccc3F)n3nc(-c4ccccc4)nc3c2cc1OC`: the Potency entry was “inactive”.

Turning to `O=c1cc(CCl)nc2scc(-c3ccccc3)n12`, the Potency was 17.8 µM (active).

On to `CCCCN(C(=O)c1nn(C)c(=O)c2ccccc12)c1c(N)n(CCC)c(=O)[nH]c1=O`, for which the Potency entry was “inactive”.

Consider `Cc1ccc(C)c(NC(=O)CSC2=Nc3ccccc3N=C(c3ccc(F)cc3)C2)c1`, for which the Potency result was “inactive”.

As to `Cc1ccc(CNC(=O)CCC(=O)N2Cc3ccccc3Oc3ncccc32)cc1`, the Potency result is “inactive”.

In the case of `CCOc1ccc(CCNC(=O)Cn2nc(CC)n3c(cc4sc(CC)cc43)c2=O)cc1OCC`, the Potency result was “inactive”.

As to `CC(C)(C)OC(=O)N1CCC(c2c(C(=O)N3CCc4ccccc4C3)cnn2-c2ccc(F)cc2)CC1`, the Potency entry is “inactive”.

Regarding `O=C(Nc1cccnc1)c1cc2cc(Br)ccc2oc1=O`, the Potency entry was “inactive”.

Turning to `Cc1c(Cl)cccc1NC(=S)NCc1ccc2c(c1)OCO2`, the Potency result was “inactive”.

On to `CN(Cc1ccccc1)C(=O)c1cn(C)c2ccc(S(=O)(=O)N(C)C3CCCCC3)cc2c1=O`, for which the Potency entry was “inactive”.

As for `Cc1ccc(-n2ncc(C(=O)N(C)Cc3ccccc3)c2-n2cccc2)cc1`, the Potency entry is “inactive”.

Consider `COc1ccc(/C=C(/NC(=O)c2ccccc2)C(=O)Nc2cccc(C(=O)O)c2)cc1`, for which the Potency entry is “inactive”.

On to `Cc1cc(NC(=O)CC(C)C)cc(-c2nc3ncccc3o2)c1O`, for which the Potency entry was “inactive”.

Turning to `CCCN(CCC)CCNC(=O)Cn1cnc2sc(C)c(S(=O)(=O)N3CCC(C)CC3)c2c1=O`, the Potency result was “inactive”.

In the case of `COc1cccc(NC(=O)CN2CCN(CC(=O)Nc3ccccc3Cl)CC2)c1`, the Potency entry was “inactive”.

Turning to `Cc1ccc(Cl)cc1NC(=O)CCC(=O)N1CC(C)Sc2ccccc21` (centres undefined), the Potency entry was “inactive”.

Turning to `O=C(CSc1ccc(-c2ccco2)nn1)Nc1cccc(F)c1`, the Potency is 10 µM (active).

As for `O=C1CCCCC1C(=O)c1ccccc1` (centres undefined), the Potency result was “inactive”.

Regarding `O=C(NCC(=O)N1CCN(c2ccccc2F)CC1)c1cccs1`, the Potency entry is “inactive”.

`Cc1ccc(OCC(=O)Nc2ccccc2C(=O)NC2CC2)cc1`: the Potency result is “inactive”.

In the case of `COc1ccc(C(C)=O)cc1CSc1nc2nc(C)cc(C)n2n1`, the Potency was 39.8 µM (active).

For `Cc1ccc(S(=O)(=O)n2nc(-c3ccc(Cl)cc3)nc2NCc2ccccc2)cc1`, the Potency entry is “inactive”.

Regarding `CCO[C@H]1OC(C(=O)NCc2ccccc2)=C[C@@H](c2coc3ccccc3c2=O)[C@@H]1CCCO`, the Potency entry was “inactive”.

`Cc1ccc(COC(=O)CN2C(=O)NC3(CCCC3)C2=O)cc1`: the Potency result is “inactive”.

Turning to `CCc1ccc(N2C(=O)CN(S(=O)(=O)CC)CC2(C)C(=O)NC2CCCCC2)cc1` (centres undefined), the Potency entry is “inactive”.

As to `COc1ccccc1OCC(=O)Nc1ccccc1C(=O)NC1CC1`, the Potency entry was “inactive”.

On to `COc1ccc(-c2nc3c4ccccc4n(CC(=O)Nc4ccc(C(C)=O)cc4)c(=O)n3n2)cc1`, for which the Potency entry was “inactive”.

In the case of `O=C(Nc1ccc(S(=O)(=O)Nc2ccccn2)cc1)c1ccccc1`, the Potency result was “inactive”.

For `COC(=O)c1ccc(CN2CCN(CCCc3ccccc3)C(CCO)C2)cc1` (centres undefined), the Potency entry is “inactive”.

For `NC(=O)C1CCN(C(=O)/C(=C/c2ccco2)NC(=O)c2ccccc2)CC1`, the Potency result was “inactive”.

As to `COc1ccc(NS(=O)(=O)c2ccc(NC(=S)NC(=O)CC(C)C)cc2)cc1`, the Potency result was “inactive”.

Consider `O=C(NC(=S)Nc1ccc(S(=O)(=O)Nc2ncccn2)cc1)c1cccc(Br)c1`, for which the Potency was 20 µM (active).

As for `CCOC(=O)N1CCN(C(c2cccnc2)c2ccc3cccnc3c2O)CC1` (centres undefined), the Potency is 0.316 µM (active).

In the case of `CCCCCn1c(=O)[nH]c2cc(C(=O)Nc3cc(C)cc(C)c3)ccc2c1=O`, the Potency result was “inactive”.

For `Cc1ccc(SCC(=O)Nc2ccc3oc(-c4ccccc4F)nc3c2)cc1`, the Potency result was “inactive”.

As to `Cc1cccn2c(=O)c3cc(C(=O)NC(C)c4ccccc4)c(=N)n(CCCO)c3nc12` (centres undefined), the Potency entry is “inactive”.

With `COc1ccccc1N1CCN(C(CNC(=O)Oc2ccccc2)c2cccnc2)CC1` (centres undefined), the Potency result is “inactive”.

Take `COc1ccc(/C=C/C(=O)NC(=S)N2CCCC(C(N)=O)C2)cc1` (centres undefined): the Potency result is “inactive”.

As to `COc1cc(NC(=O)c2cc(C3CC3)nc3c2c(C)nn3-c2ccccc2)cc(OC)c1`, the Potency entry was “inactive”.

For `CN(C(=O)c1ccc2c(c1)N(Cc1cccc(Cl)c1)C(=O)c1ccccc1S2=O)C1CCCCC1` (centres undefined), the Potency entry is “inactive”.

Turning to `COc1ccccc1NC(=O)/C=C/C(N)=O`, the Potency was 2.82 µM (active).

As for `O=C(CSc1nnnn1-c1ccccc1)NCc1ccco1`, the Potency was 79.4 µM (active).

In the case of `Cc1ccc(Oc2c(C(F)(F)F)oc3c(CN4CCCCC4)c(O)ccc3c2=O)cc1`, the Potency result was “inactive”.

Take `Cc1ccc(C)c(Cn2c(CCCNC(=O)C3CCCCC3)nc3ccccc32)c1`: the Potency result was “inactive”.

For `COc1ccc2[nH]c3c(c2c1)CCN(C(=O)CCC1CCCC1)C3c1ccc(F)cc1` (centres undefined), the Potency entry was “inactive”.

In the case of `COc1cccc(NC(=O)CSC2=Nc3ccccc3C3=NC(CC(=O)NC4CCCCC4)C(=O)N23)c1` (centres undefined), the Potency result is “inactive”.

On to `Cc1ccc(CNC(=O)CCc2c(C)nc3nc(CNC(=O)OC(C)(C)C)nn3c2C)cc1`, for which the Potency result is “inactive”.

As to `Cc1ccc(-c2nc(CS(=O)(=O)CC(=O)NCc3ccc4c(c3)OCO4)c(C)o2)cc1`, the Potency was 20 µM (active).

As for `Cc1ccc(Cn2c(C)nc3c(c2=O)c2nc4ccccc4nc2n3Cc2ccco2)cc1`, the Potency was 1.41 µM (active).

Consider `CCc1ccc(NC(=O)Cn2c(=O)n(CCC(=O)NCc3ccc4c(c3)OCO4)c(=O)c3ccccc32)cc1`, for which the Potency entry was “inactive”.

For the compound `COc1cccc2c1CCC(NC(C)=O)C2=O` (centres undefined), the Potency entry is “inactive”.

Consider `Cc1ccc(Nc2nc3ccccc3nc2-n2nc(C)cc2C)c(Cl)c1`, for which the Potency entry is “inactive”.

`O=C(CCc1nc(CN2CCN(S(=O)(=O)c3ccc(Br)cc3)CC2)no1)N1CCCCC1`: the Potency result is “inactive”.

With `CCOC(=O)c1c(NC(C)=O)c2c3c(sc2n1Cc1c(C)cc(C)cc1C)CCCC3`, the Potency result was “inactive”.

With `CN1C(=O)/C(=N/OC(=O)c2ccccc2Br)c2ccccc21`, the Potency was 12.6 µM (active).

Turning to `CCCn1c2ccccc2c2cnn(CC(=O)N(CC)c3cc(C)ccc3C)c(=O)c21`, the Potency result is “inactive”.

Take `O=C(CC1Oc2ccc(Cl)cc2NC1=O)NCc1ccccc1` (centres undefined): the Potency entry was “inactive”.

As to `Cc1ccc(N2C(=O)CC(Nc3cccc4ccccc34)C2=O)cc1` (centres undefined), the Potency is 22.4 µM (active).

Consider `CCOc1ccc(C(C)NC(=O)CN2C(=O)NC3(CCCCC3)C2=O)cc1OCC` (centres undefined), for which the Potency entry is “inactive”.

With `COc1ccc(Cl)cc1C(=O)NNC(=S)NC(=O)/C=C/c1ccco1`, the Potency result is “inactive”.

For the compound `COC(=O)c1nc(NC(=O)c2ccc(F)cc2)n[nH]1`, the Potency was 28.2 µM (active).

As for `CCCCOc1ccc(C(C)(O)CCN2CCOCC2)cc1` (centres undefined), the Potency result was “inactive”.

Consider `C#CCOCCOCCOCCNc1nc(N2CCN(C(=O)[C@H](CCC(=O)O)n3cc(C(N)CO)nn3)CC2)nc(N2CCN(C(=O)[C@H](Cc3ccc(O)cc3)n3cc(C(N)[C@H](C)CC)nn3)CC2)n1` (some centres undefined), for which the Potency was 35.5 µM (active).

Consider `CCc1cccc(NC(=O)c2cnc(N3CCOCC3)c3ccccc23)c1`, for which the Potency entry is “inactive”.
